PubChem BioAssay AID1159580 (chemical genetic matrix, 2015)
Among all 5,500 compounds or so, about 2,000 (36%) were called active. About 18% were inconclusive and are not listed. Cut-off read from the data, not from the text of the source: active = normalized growth mostly below about 0.91 (no sharp cut-off); inconclusive = no clear call, values can overlap the other calls; inactive = mostly above about 0.92. Some of the results follow.

Assay: chemical genetic growth profiling, strain panel (AID 1159580);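 note: tested at 20 µM; growth read once vehicle control cultures reached saturation at 30 °C; 1 = growth at the plate median or of vehicle wells; lower values mean less growth of the strain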
Settings: S. cerevisiae deletion strains, growth OD

Measured: normalized growth

Cc1c(O)cc(O)c2c(=O)c(-c3ccc(O)cc3)coc12
inactive: locus YBR021W, strain FUR4, active compounds read low 1.01 | locus YBR229C, strain ROT2, active compounds read low 1 | locus YCL029C, strain bik1, active compounds read low 1.02 | locus YDL035C, strain GPR1, active compounds read low 1.01 | locus YDL074C, strain BRE1, active compounds read low 1.01 | locus YDL101C, strain DUN1, active compounds read low 1.01 | locus YDL185W, strain tfp1, active compounds read low 1.01 | locus YDL192W, strain arf1, active compounds read low 1.02 | locus YDR101C, strain arx1, active compounds read low 1 | locus YDR150W, strain NUM1, active compounds read low 0.997 | locus YDR162C, strain NBP2, active compounds read low 1 | locus YDR318W, strain mcm21, active compounds read low 1 | locus YDR388W, active compounds read low 1.01 | locus YDR502C, strain sam2, active compounds read low 1.01 | locus YEL061C, strain CIN8, active compounds read low 0.993 | locus YER110C, active compounds read low 1.02 | locus YER155C, strain BEM2, active compounds read low 1.01 | locus YER167W, strain BCK2, active compounds read low 1 | locus YGL078C, strain dbp3, active compounds read low 1.01 | locus YGL086W, strain mad1, active compounds read low 1.02 | locus YGL248W, strain PDE1, active compounds read low 1 | locus YGR078C, strain PAC10, active compounds read low 0.978 | locus YGR135W, strain pre9, active compounds read low 1.03 | locus YGR229C, strain SMI1, active compounds read low 0.987 | locus YGR252W, strain gcn5, active compounds read low 0.983 | locus YHR030C, strain SLT2, active compounds read low 1 | locus YHR079C, strain IRE1 (second series), active compounds read low 1 | locus YHR094C, strain hxt1, active compounds read low 1 | locus YHR129C, strain ARP1, active compounds read low 1 | locus YHR200W, strain rpn10, active compounds read low 1.01 | locus YIL066C, strain RNR3, active compounds read low 0.995 | locus YIL073C, strain SPO22, active compounds read low 1.07 | locus YIL125W, strain kgd1, active compounds read low 0.996 | locus YIR030C, strain dcg1, active compounds read low 1.01 | locus YJL095W, strain BCK1, active compounds read low 0.998 | locus YJL134W, strain LCB3, active compounds read low 1 | locus YJL168C, strain set2, active compounds read low 1 | locus YJL187C, strain SWE1 (second series), active compounds read low 0.991 | locus YJR043C, strain POL32, active compounds read low 0.997 | locus YJR075W, strain HOC1, active compounds read low 0.99 | locus YKL009W, strain mrt4, active compounds read low 0.99 | locus YKL068W, active compounds read low 1 | locus YKL085W, strain MDH1 (second series), active compounds read low 0.994 | locus YKL085W, strain MDH1, active compounds read low 0.994 | locus YKL190W, strain CNB1, active compounds read low 0.986 | locus YKR001C, strain vps1, active compounds read low 0.992 | locus YLR039C, strain RIC1, active compounds read low 1.18 | locus YLR058C, strain SHM2, active compounds read low 0.993 | locus YLR102C, strain apc9, active compounds read low 1.01 | locus YLR262C, strain YPT6, active compounds read low 1.21 | locus YLR268W, strain sec22, active compounds read low 1.01 | locus YLR330W, strain CHS5, active compounds read low 1.01 | locus YLR342W, strain FKS1 (second series), active compounds read low 1.02 | locus YLR371W, strain rom2, active compounds read low 1.01 | locus YLR418C, strain cdc73, active compounds read low 0.95 | locus YML016C, strain PPZ1, active compounds read low 1.01 | locus YML032C, strain rad52, active compounds read low 0.995 | locus YML124C, strain tub3, active compounds read low 1.02 | locus YMR078C, strain ctf18, active compounds read low 1.01 | locus YMR223W, strain ubp8, active compounds read low 1.01 | locus YMR263W, strain SAP30, active compounds read low 0.989 | locus YMR307W, strain GAS1, active compounds read low 0.993 | locus YNL067W, strain RPL9B, active compounds read low 0.986 | locus YNL153C, strain GIM3, active compounds read low 0.979 | locus YNL233W, strain BNI4, active compounds read low 0.979 | locus YNL250W, strain rad50, active compounds read low 1.01 | locus YNL271C, strain bni1, active compounds read low 1.02 | locus YNL298W, strain CLA4, active compounds read low 1.01 | locus YNL307C, strain MCK1, active compounds read low 1.01 | locus YNR052C, strain pop2, active compounds read low 1.01 | locus YOL012C, strain htz1 1.03 | locus YOL147C, strain pex11, active compounds read low 0.998 | locus YOR061W, strain CKA2, active compounds read low 1 | locus YOR069W, strain VPS5, active compounds read low 1.01 | locus YOR136W, strain idh2, active compounds read low 0.999 | locus YOR144C, strain elg1, active compounds read low 1 | locus YOR184W, strain ser1, active compounds read low 0.988 | locus YOR316C, strain cot1, active compounds read low 1.02 | locus YPL055C, strain LGE1, active compounds read low 0.944 | locus YPR119W, strain clb2, active compounds read low 1 | locus YPR141C, strain kar3, active compounds read low 1.02 | locus YPR163C, strain tif3, active compounds read low 1 | locus YPR167C, strain met16, active compounds read low 1.03 | strain wtn01, active compounds read low 1.01
